Test results: article PMC5540273 (PLoS ONE, 2017)

How the values were obtained:
Conditions in all cases: concentration: 1 μM,replicates: in singlicate; n = 1
[1] = system: T1, RSK4(Kin.Dom.1-N-terminal)
T1 construct: gene RPS6KA6

[2] = system: T2, RSK4(Kin.Dom.2-C-terminal)
T2 construct: gene RPS6KA6

[3] = system: S6K1
[4] = system: SBK1
[5] = system: SGK2
[6] = system: SGK3
[7] = system: SGK
[8] = system: SIK2
[9] = system: SIK
[10] = system: SLK
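Further: KINOMEscan kinase panel screen.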

CCn1c(-c2nonc2N)nc2cncc(Br)c21 [SB-738004]
%Inh [1]: 64%
%Inh [2]: 29%
%Inh [3]: 45%
%Inh [4]: 8%
%Inh [5]: 0%
%Inh [6]: 66%
%Inh [7]: 45%
%Inh [8]: 7%
%Inh [9]: 15%
%Inh [10]: 0%

CN1CCN(CCCNc2nccc(-c3c(-c4ccc(F)cc4)nn4cc(C(N)=O)ccc34)n2)CC1 [GW622475]
%Inh [1]: 0%
%Inh [2]: 91.6%
%Inh [3]: 8%
%Inh [4]: 23%
%Inh [5]: 0%
%Inh [6]: 8%
%Inh [7]: 0%
%Inh [8]: 9%
%Inh [9]: 7%
%Inh [10]: 63%

CCOC(=O)N1CCC(n2cnc(-c3ccc(F)cc3)c2-c2ccnc(N)n2)CC1 [SB-219952]
%Inh [1]: 9%
%Inh [2]: 65%
%Inh [3]: 22%
%Inh [4]: 0%
%Inh [5]: 33%
%Inh [6]: 6%
%Inh [7]: 17%
%Inh [8]: 0%
%Inh [9]: 0%
%Inh [10]: 0%

COC(=O)c1cccc(NC(=O)NC2CCN(c3ccnc(Nc4cc(OC)c(OC)c(OC)c4)n3)C2)c1 (centres unmarked) [GSK1379767]
%Inh [1]: 0%
%Inh [2]: 16%
%Inh [3]: 0%
%Inh [4]: 6%
%Inh [5]: 0%
%Inh [6]: 2%
%Inh [7]: 0%
%Inh [8]: 5%
%Inh [9]: 0%
%Inh [10]: 28%

Cn1cc(-c2cccc3c(N)c(C(N)=O)nnc23)cn1
%Inh [1]: 22%
%Inh [2]: 3%
%Inh [3]: 22%
%Inh [4]: 19%
%Inh [5]: 45%
%Inh [6]: 64%
%Inh [7]: 78%
%Inh [8]: 17%
%Inh [9]: 24%
%Inh [10]: 0%

COc1cc2nccc(Nc3ccc(Oc4ccccc4)cc3)c2cc1OC.Cl [GI261656]
%Inh [1]: 0%
%Inh [2]: 9%
%Inh [3]: 0%
%Inh [4]: 0%
%Inh [5]: 0%
%Inh [6]: 0%
%Inh [7]: 0%
%Inh [8]: 0%
%Inh [9]: 0%
%Inh [10]: 26%

O=C1NCCc2[nH]c(-c3ccncc3)cc21
%Inh [1]: 22%
%Inh [2]: 25%
%Inh [3]: 11%
%Inh [4]: 44%
%Inh [5]: 27%
%Inh [6]: 36%
%Inh [7]: 44%
%Inh [8]: 34%
%Inh [9]: 13%
%Inh [10]: 22%

C[C@@H](Oc1cc(-n2cnc3cc(-c4cnn(C)c4)ccc32)sc1C(N)=O)c1ccccc1Cl [GSK580432]
%Inh [1]: 37%
%Inh [2]: 7%
%Inh [3]: 0%
%Inh [4]: 13%
%Inh [5]: 5%
%Inh [6]: 0%
%Inh [7]: 0%
%Inh [8]: 74%
%Inh [9]: 65%
%Inh [10]: 99.7%
